Screens (PubChem BioAssay)
In the library only some 6.2% were active in any assay of this set; here they are far more common.
ATXN viability = reduces viability in counter-screen for ATXN expression inhibitors | S2 cells (HEK-293 line with an ATXN2-luciferase reporter) viability, CellTiter-Fluor protease fluorescence, 24 h | Potency, µM (doses to about 56.7 µM), hits mostly cytotoxic | 400,000 tested, 0.49% active | AID 651635; note: nearly all actives have a fitted effect of over 40% in size
HT1080 IDH1KD tx = toxicity to HT-1080 IDH1 knockdown cells (counter line); HT-1080 IDH1 knockdown viability, ATP luminescence, 48 h; Potency, µM (top dose mostly 46.1 µM), for the others: at the top dose activity, negative = toxicity, usual class: cytotoxic; 360,000 tested, 2% active; AID 686971;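 note: 0% = DMSO wells and -100% = cell-free medium wells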
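CellTiter-Glo luminescence after 48 h compound exposure at 37 degrees C of IDH1-knockdown HT-1080 cells in 5% FBS RPMI. %Activity scaled between DMSO wells and cell-free media wells, with curves fitted and assigned curve classes.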
KB-V1 cytotox = kills drug-selected multidrug resistant KB-V1 cells; KB-V1 MDR cells viability, CellTiter-Glo, 72 h; Potency, µM (top dose mostly 46.1 µM), actives largely listed as cytotoxic; 400,000 tested, 3.4% active; note: % is set by controls: 0 for no effect and ±100 for the full control effect; nearly all actives have a fitted effect of over 60% in size
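Readout: CellTiter-Glo luminescence, 10 min after addition. Cells: KB-V1 MDR subline, 72 h at 37 degrees C with compound. Analysis: corrected, normalized data fitted to concentration-effect curves.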
HT1080NT lethal = kills 2HG-producing HT-1080-NT fibrosarcoma cells; HT-1080-NT fibrosarcoma viability, CellTiter-Glo ATP luminescence, 48 h; Potency, µM (titrated, usually from 46.1 µM), for inactives: at the top dose activity, negative = less viability, usual class: cytotoxic; 360,000 tested, 1.6% active;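 note: NT is the 2HG producing partner of a matched IDH1 knockdown line; 0% = DMSO-treated cells and -100% = media-only wells without cells; nearly all actives have a fitted effect of over 55% in size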
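Viability of the 2HG-overproducing fibrosarcoma line after 48 hours of compound exposure at 37 degrees C was determined by luminescence with CellTiter-Glo, and concentration-effect curves were then fitted and categorized.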
ATXN2 expr inh = reduces ATXN2 reporter expression in HEK-293 cells; HEK-293 ATXN2-luciferase reporter, luminescence, 24 h; Potency, µM (top dose mostly 57 µM), for the others: top-dose activity change, negative = inhibition, actives largely listed as inhibitors; 360,000 tested, 0.72% active; note: % is set by controls: 0 for no effect and ±100 for the full control effect; nearly all actives have a fitted effect of over 55% in size
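ATXN2-luciferase reporter cells (luciferase flanked by upstream and downstream ATXN2 gene portions) were treated 24 h at 37 °C with compounds at up to 57 uM. SteadyGlo luminescence gave expression; GF-AFC fluorescence gave viability.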
KB-3-1 tox = KB-3-1 parental cell cytotoxicity; KB-3-1 viability, CellTiter-Glo ATP luminescence, 72 h; Potency, µM (highest dose often 46.1 µM), actives largely listed as cytotoxic; 400,000 tested, 1.4% active; AID 1347075; note: % is set by controls: 0 for no effect and ±100 for the full control effect; nearly all actives have a fitted effect of over 60% in size
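Luminescent ATP read-out (CellTiter-Glo) measures survival of drug-naive KB-3-1 cells after 72 h compound exposure at 37 °C. Titration series was screened from lowest to highest concentration, with DMSO vehicle plates as background controls.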
The depositor's hits bear a star; i = inactive; ? = inconclusive; / = not tested or not shown; ! = repeats disagree; [ ] = dose if it differs, or a comment. Calls come from the whole dose curve; as a rule, active = well fitted curve in the direction sought with a large enough effect; inconclusive = small, poorly fitted or top-dose-only effect, or another doubt; inactive = no such curve, though single readings can be large; an effect the other way counts as inactive or inconclusive. Potency is the fitted concentration of half-maximal effect.

SMILES	ATXN viability	HT1080 IDH1KD tx	KB-V1 cytotox	HT1080NT lethal	ATXN2 expr inh	KB-3-1 tox
CCOc1ccc2c3c(c(=O)oc2c1OCC)CCCC3	?	9.6%[9.24 µM]	7.31µM*	-2.4%	4.9%	i
COc1ccc(OC)c(Nc2cc(C)nc3ccc(C)cc23)c1	?	3.66µM*	5.17µM*	5.17µM*	?	7.31µM*
Cc1ccc(S(=O)(=O)N2CCCN(C)c3nc4ccccc4nc32)cc1	i	-19.0%	16.4µM*	-10.0%	-17.3%	i
COc1ccc(OC)c(NC(=O)c2ccc(S(=O)(=O)N3CCOCC3)cc2)c1	i	4.3%	i	14.6%	-18.2%	i
Cc1nn(CC(=O)Nc2ccc3c(c2)CCC3)c(C)c1[N+](=O)[O-]	i	-4.8%	18.4µM*	-3.9%	-4.8%	i
COc1ccc(N(CC(=O)Nc2cccc(C(=O)O)c2)S(=O)(=O)c2c(C)noc2C)cc1	i	1.5%	i	-2.1%	4.3%	i
O=S(=O)(c1ccc(Oc2ccc(F)c(Cl)c2)nc1)N1CCOCC1	i	-3.8%	23.1µM*	-0.1%	3.9%	i
COc1ccc(-n2ncc3c(N4CCN(c5cccc(C)c5)C(C)C4)ncnc32)cc1 (centres undefined)	?	/	?	/	?	20.6µM*
COc1cc(C(=O)NCc2ccc(C)cc2)ccc1OC(F)F	i	-5.0%	23.1µM*	3.3%	1.8%	i
COc1cccc(CN2Cc3cccc4c3[C@H](C=CC4)CC2=O)c1	/	/	?	/	/	i
CCOc1ccc(N(CC(=O)Nc2ccc(C)c(C)c2)S(=O)(=O)c2c(C)noc2C)cc1	i	/	?	/	-24.3%	?
Cc1cc2nccc(C)c2cc1C	/	/	i	/	/	i
Cc1ccc(CC(=O)Nc2ccc3c(c2)N(C)C(=O)c2ccccc2S3)cc1	i	/	18.4µM*	/	-37.3%	i
COc1cc(C(=O)Nc2c(C)cc(C)cc2C)c([N+](=O)[O-])cc1OC	?	11.2%	20.6µM*	9.5%	9.1%	i
O=S1(=O)N=C(Oc2ccc(C(F)(F)F)cc2)c2ccccc21	/	/	i	/	/	?
O=C(O/N=C\c1ccc(N2CCCCC2)c([N+](=O)[O-])c1)c1ccc(Cl)cc1Cl	?	13.9%	?	0.5%	7.7%	i
CC(C)OCCCn1c(=S)[nH]c2ccc(N3CCOCC3)cc2c1=O	i	2.3%	6.51µM*	-1.3%	-11.7%	?
O=c1[nH]c(=O)n(C2CC(O)C(CO)O2)cc1I (centres undefined)	i	-1.8%	i	3.3%	-1.0%	i
O=C(c1cccc(S(=O)(=O)N2CCc3ccccc3C2)c1)N1CCN(c2ccc(O)cc2)CC1	i	-20.2%	13µM*	-9.6%	-32.3%	?
COc1ccc(N/N=C(\C#N)C(N)=O)cc1	i	-5.8%	i	-24.5%	26.0%[11.3 µM]	i
CCCCN(C(=O)c1ccc(Cl)cc1)C1CC2CCC(C1)N2C (centres undefined)	i	-20.3%	i	-21.8%	-5.9%	i
Cc1cccc(CN2C(=O)c3ccccc3Sc3ccc(C(=O)NCCN4CCOCC4)cc32)c1	i	-29.4%	?	?	-9.4%	i
COc1cc(NC(=O)C2CC(c3cccc(Br)c3)=NO2)cc(OC)c1OC (centres undefined)	/	-0.8%	?	-4.0%	-17.1%	i
Cc1cccc(N(C)S(=O)(=O)c2cc3[nH]c(=O)c(=O)[nH]c3cc2C)c1	?	/	?	/	13.0%	?
CCOC(=O)c1ccccc1NC(=O)c1c(-c2ccccc2)noc1C	i	/	?	/	-19.4%	?
SMILES	ATXN viability	HT1080 IDH1KD tx	KB-V1 cytotox	HT1080NT lethal	ATXN2 expr inh	KB-3-1 tox
COc1ccccc1CNc1nc(NCc2ccccc2OC)c2sccc2n1	?	23.1µM*	?	20.6µM*	?	?
O=P(COc1ccccc1)(c1ccccc1)c1ccccc1	i	3.3%	14.6µM*	-4.4%	5.6%	i
Cc1ccccc1NC(=O)C1CCN(C(=O)c2cnn(-c3ccccc3)c2-n2cccc2)CC1	i	/	i	/	-6.8%	i
COc1cc(-c2cnc3c(NC=O)cc(-c4ccsc4)cn23)cc(OC)c1OC	?	?	1.3µM*	?	?	0.82µM*
CN1CCN(c2nc(-c3ccccn3)nc3ccccc23)CC1	?	7.94µM*	23.1µM*	7.94µM*	?	i
COc1ccc(C(CNC(=O)C(CCSC)NC(=O)c2ccccc2Cl)N2CCCC2)cc1 (centres undefined)	i	-1.6%	?	-1.0%	/	i
CCOC(=O)[C@]12CCC=C1N(Cc1ccc3c(c1)OCO3)C(=O)[C@H](CC(=O)NCc1ccc(OC)c(OC)c1)C2	?	1.5%	i	-2.2%	9.0%	i
Cc1cc(C)c(S(=O)(=O)N2CCN(C(=O)c3ccc(-n4nc(C)c(Cl)c4C)cc3)CC2)c(C)c1	i	-20.4%	i	-18.3%	-26.7%	?
CCOC(=O)c1ccc(Oc2cc(C)nc(SC)n2)cc1	?	14.6µM*	9.2µM*	16.4µM*	-32.1%	9.2µM*
COc1cccc(CNC(=O)c2c(OC)cc(=O)n3c2CCN(C(=O)c2cc(F)cc(F)c2)CC3)c1	i	/	/	/	/	/
C[C@]12CC[C@@H]3c4ccc(O)cc4CC[C@H]3[C@H]1[C@@H](O)[C@@H](O)[C@H]2O	/	/	/	/	20.0%	/
COC(=O)c1c(NC(NC(=O)C(C)C)C(Cl)(Cl)Cl)sc2c1CCC2 (centres undefined)	i	-25.9%	i	-21.9%	-13.5%	i
Cc1cccc(N(C)S(=O)(=O)c2ccc(-c3cc(C)no3)s2)c1	i	0.581µM*	?	?	11.8%	?
CCOc1ccc(NC(=O)CN2C(=O)NC(C)(c3ccc(OC(F)F)cc3)C2=O)cc1 (centres undefined)	?	18.4µM*	i	?	6.9%	?
CCOc1ccccc1NC(=O)Cn1nc(N2CCN(c3ccccc3)CC2)ccc1=O	i	/	i	/	-37.8%	i
CC(C)Cc1ccc(C(C)C(N)=Nc2ccc(O)cc2)cc1 (centres undefined)	i	20.6µM*	?	?	?	?
C=CCc1c(C)nc(SC)nc1Nc1ccccc1	i	-3.7%	?	-2.9%	-9.0%	i
COc1ccc(N(CC(=O)Nc2cc(Cl)ccc2C)S(=O)(=O)c2c(C)noc2C)cc1	i	?	?	5.8µM*	-19.1%	5.8µM*
Cc1cccc(/C=N/NC(=O)Cc2ccc(Cl)cc2)c1O	?	?	i	-27.3%	/	?
